Compound activity: PubChem, Sanford-Burnham Center for Chemical Genomics
beta cell repl = induces beta-cell replication in MIN6 cells; MIN6 cells proliferation, ATPlite luminescence, 48 h; cells starved in 0.2% serum; 100% = growth in 10% serum; proliferation, % at 10 µM; 330,000 tested, 0.29% active;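 active = compounds whose signal lies at least 3.5 SD above the mean of all wells on their plate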
GRIN3A LBD mod = NR3A (human) ligand-binding domain modulation. AID 1259313. 340,000 tested, 2.5% active. NR3A LBD differential scanning fluorimetry, Tm shift; 0% = protein alone, 100% = glycine-bound protein. Tm shift relative to glycine control, % at 25 µM;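 active = melting temperature shift of at least 10% of the positive control shift, at one fixed dose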
p-CIP stab down = compounds decreasing mouse p/CIP protein stability; F442A p/CIP-EGFP cells, EGFP fluorescence, 16 h; decrease of EGFP signal, % at 10 µM; 290,000 tested, 0.01% active; Q05BA5;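 active = EGFP signal decrease of at least 30% at 10 µM or well 3 SD below plate mean, unless failing retest; inactive = the rest, including hits failing retest or dose response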
MPTP block = blocks calcium-induced mitochondrial swelling; 360,000 tested, 1.4% active; isolated mouse mitochondria, Ca2+ swelling absorbance, 30 min; inhibition, % at 10 µM;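 active = inhibition of 50% or more, scaled per plate between neutral and stimulator controls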
FAS TE block = inhibitors of human fatty acid synthase thioesterase domain | P49327 | recombinant FAS-TE, OMFH fluorogenic substrate, fluorescence endpoint | inhibition, % at 15 µM | 360,000 tested, 0.67% active;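 active = compounds whose normalised, plate-corrected inhibition of enzyme fluorescence in the single-dose primary screen is 50% or more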
Large screens that a line does not name were inactive. Shown are actives, neighbours in structure and some others; about 4.1% of the full set was active somewhere.

CC(C)(C)OC(=O)N/N=C/c1c[nH]c2ccccc12	none
CCc1ccccc1NC1c2ccccc2C(=O)N1c1cc(C)ccn1 (stereo unspecified)	GRIN3A LBD mod 16.6
CC(=O)c1cccc(NC(=O)COc2cc3oc(=O)c(CC(C)O)c(C)c3cc2Cl)c1 (stereo unspecified)	none
COc1ccc(NC(=O)c2cc(-c3cc(C)c(C)cc3O)n[nH]2)c(OC)c1	GRIN3A LBD mod 42.0
CC1(C(=O)Nc2nccs2)CCN1C(=O)C1(c2ccccc2)CC1 (stereo unspecified)	none (no result: beta cell repl, GRIN3A LBD mod, p-CIP stab down)
CCC(=O)Nc1ccc(S(=O)(=O)Nc2nccs2)cc1	none
O=S(=O)(NCCc1ccccc1)c1ccc(F)cc1Br	GRIN3A LBD mod 12.7 (no result: beta cell repl, p-CIP stab down)
Cc1ccc(C(=O)CC(=O)c2cc(Cl)ccc2O)cc1	GRIN3A LBD mod 11
C(=C\c1ccccc1)/CN1CCN(C(c2nnnn2Cc2ccccc2)C2CC2)CC1 (stereo unspecified)	none (no result: beta cell repl, GRIN3A LBD mod, p-CIP stab down)
CC(OC(=O)c1nc(Cl)ccc1Cl)C(=O)NCc1ccccc1 (stereo unspecified)	none (no result: beta cell repl, GRIN3A LBD mod, p-CIP stab down)
CC(NC(=O)c1ccc(Cl)c(Cl)c1)c1ccc(-c2ccccc2)cc1 (stereo unspecified)	GRIN3A LBD mod 16.4
CCOc1ccc(CNC(=S)N/N=C\c2ccc([N+](=O)[O-])cc2)cc1	GRIN3A LBD mod 24.1
Nc1ncnc2c1ncn2[C@@H]1O[C@H](CNCc2ccccc2OC2OC(CO)C(O)C(O)C2O)[C@@H](O)[C@H]1O (stereo partly specified)	none (no result: beta cell repl, p-CIP stab down)
CCC(C)n1c(SCc2ccccc2)nc2ccsc2c1=O (stereo unspecified)	GRIN3A LBD mod 11.5
Cc1ccc(S(=O)(=O)NC2=C(N3CCN(c4ccccc4F)CC3)C(=O)c3ccccc3C2=O)cc1	none
S=c1[nH]nc(-c2cc(-c3ccccc3)n[nH]2)n1/N=C/c1ccc(Cl)c(Cl)c1	GRIN3A LBD mod 24
CC1C(=O)C(C)C(c2cc(Br)ccc2O)NC1c1cc(Br)ccc1O (stereo unspecified)	GRIN3A LBD mod 32 (no result: beta cell repl, p-CIP stab down)
CNC(=S)n1cnc(N)n1	GRIN3A LBD mod 12.1
COc1ccc(S(=O)(=O)N2CCC3(CC2)CC(=O)c2ccccc2O3)cc1C	none (no result: p-CIP stab down)
CCOC(=O)NC(NC(=S)Nc1ccccc1[N+](=O)[O-])C(Cl)(Cl)Cl (stereo unspecified)	none
COCCN1C(=O)COc2ccccc2C1C(=O)Nc1ccc2c(c1)OCCO2 (stereo unspecified)	none (no result: beta cell repl, GRIN3A LBD mod, p-CIP stab down)
C#CCN1C(=O)S/C(=C/c2cc(C)n(CC)c2C)C1=O	GRIN3A LBD mod 33.1
Cc1cccc(N2CCN(C(=O)CNC(=O)Cc3ccccc3)CC2)c1C	none (no result: p-CIP stab down)
COC(=O)c1ccc(N2CCN(S(=O)(=O)c3ccc(Br)cc3)CC2)c([N+](=O)[O-])c1	none
CCCC(=O)Nc1ccc(Nc2ccccc2)cc1	GRIN3A LBD mod 10
CCc1cccc(NC(=O)C2CCN(c3ncnc4sc(C)c(C)c34)CC2)c1	none (no result: p-CIP stab down)
O=C(c1cc(C2CC2)nn1-c1ccccc1)N1CCN(Cc2c(F)cccc2Cl)CC1	none (no result: p-CIP stab down)
Cc1cccc(Cc2cccc(C)c2O)c1O	none (no result: beta cell repl, p-CIP stab down)
CN(C)CCCC(C)(O)C(Cc1ccccc1)c1ccccc1 (stereo unspecified)	GRIN3A LBD mod 14.0
CCCNc1c(NS(=O)(=O)c2ccc(C3CCCCC3)cc2)c(=O)oc2ccccc12	none
O=C(N=Nc1c(O)[nH]c2ccc(Br)cc12)c1cc(-c2cccc3ccccc23)n[nH]1	GRIN3A LBD mod 15.7
N/C(=C\C(=O)c1cc(Cl)ccc1O)C(Cl)(Cl)Cl	none
CCOC(=O)[C@]12CCCC=C1N(Cc1ccco1)C(=O)[C@H](CC(=O)NCc1ccccc1)C2	none (no result: beta cell repl, GRIN3A LBD mod, p-CIP stab down)
O=C(CCc1ccccc1)Nc1ccc(S(=O)(=O)NC2=NCCCCC2)cc1	none (no result: p-CIP stab down)
O=C(O)c1ccc(N/N=C/c2c[nH]c3ccccc23)cc1	GRIN3A LBD mod 10.2
COCCn1c(=NC(=O)c2sc3ccccc3c2Cl)sc2cc(S(N)(=O)=O)ccc21	GRIN3A LBD mod 23.1
O=C(O)c1ccc(N2C(=O)/C(=C/C=C/c3ccccc3)SC2=S)cc1	none
Cc1cccc(N=C2NN=C(c3c(C)[nH]c4ccccc34)CS2)c1	GRIN3A LBD mod 19.5
Cc1ccc(NC(=O)CCN2C(=O)C3C4CCC(C4)C3C2=O)cc1Cl (stereo unspecified)	GRIN3A LBD mod 18
COc1ccc(Nc2nnc(SC(C(=O)Nc3cc(C)ccc3C)c3ccccc3)s2)cc1 (stereo unspecified)	GRIN3A LBD mod 17.3
CCC(=O)N1CCN(CCN=CC2=C(O)CC(C)(C)CC2=O)CC1	GRIN3A LBD mod 13
Cc1n[nH]c(C)c1CCOc1ccc(C(C)C)cc1	none
O=C(Nc1ccc(Nc2ccccc2)cc1)c1ccc(Br)o1	GRIN3A LBD mod 21
O=C(NCCOc1ccccc1F)c1cc([N+](=O)[O-])ccc1N1CCOCC1	none
O=C(N/C(=C\c1ccc(Cl)cc1)C(=O)N1CCOCC1)c1ccc([N+](=O)[O-])cc1	FAS TE block 89
COc1ccc(/C(C)=N/NS(=O)(=O)c2cc(C)ccc2C)c(OC)c1	none
COc1ccccc1NC(=O)Nc1nc(CC(=O)Nc2ccc(OC)c(OC)c2)cs1	GRIN3A LBD mod 17.3 (no result: p-CIP stab down)
CC(C)=CCc1c(-c2ccc(O)cc2O)oc2cc3c(c(O)c2c1=O)C=CC(C)(C)O3	GRIN3A LBD mod 31.4 (no result: p-CIP stab down, MPTP block, FAS TE block)
Cc1ccccc1CNC(=O)c1csc([C@@H]2C[C@H](O)[C@@H](CO)O2)n1	none (no result: beta cell repl, GRIN3A LBD mod, p-CIP stab down)
N#Cc1ccc(C(=O)Nc2cc(S(=O)(=O)Nc3ccc(Cl)cc3)ccc2N2CCCCC2)cc1	GRIN3A LBD mod 22.1
COc1ccc(-c2nnc(SCC(=O)/C(C#N)=C(\C)N)o2)cc1	GRIN3A LBD mod 13
O=C(NCc1ccccn1)c1ccc(CNS(=O)(=O)c2cccc(Cl)c2)cc1	none
CCOc1ccc(CCN2C(=S)N([C@@H](CC(C)C)CN3CCC[C@@H]3CN3C(=S)NC[C@@H]3CC(C)C)C[C@@H]2Cc2ccc(O)cc2)cc1	none (no result: beta cell repl, GRIN3A LBD mod, p-CIP stab down)
O=C(CN1C(=O)NC(Cc2c[nH]c3ccccc23)C1=O)Nc1ccccc1Br (stereo unspecified)	none (no result: p-CIP stab down)
CCCCC1CCC(C(=O)Nc2ccc(S(=O)(=O)Nc3nccs3)cc2)CC1 (stereo unspecified)	GRIN3A LBD mod 15
Cn1c(=O)[nH]c(=O)c2c1nc(SCCN1CCCCC1)n2Cc1ccccc1	GRIN3A LBD mod 11.7
COc1cc2c(cc1NC(=O)c1cccnc1)oc1ccccc12	GRIN3A LBD mod 20
C[C@H]1CCCCO[C@H](CN(C)Cc2ccc(C(=O)O)cc2)[C@@H](C)CN([C@@H](C)CO)C(=O)c2cc(NS(=O)(=O)c3cn(C)cn3)ccc2O1	none (no result: beta cell repl, GRIN3A LBD mod, p-CIP stab down)
COc1ccccc1NC(=O)Cc1nc(CCl)cs1	none
Cc1ccc(C(=O)/C=C/c2cn(CN3CCN(C)CC3)c3ccccc23)cc1	GRIN3A LBD mod 38
Cc1ccc(S(=O)(=O)N2CCOCC2)cc1NC(=O)c1cc2c(s1)CCC2	none
O=C(c1[nH]c(C(F)(F)F)nc1-c1ccccc1)N1CCN(c2c(Cl)cncc2Cl)CC1	none (no result: beta cell repl, GRIN3A LBD mod, p-CIP stab down)
CCOc1ncccc1C(=O)Nc1ccc(S(=O)(=O)Nc2cc(C)nc(C)n2)cc1	none (no result: p-CIP stab down)
C/C(=N\NC(=O)c1nnn(-c2nonc2N)c1CN(C)c1ccccc1)c1ccccn1	none (no result: beta cell repl)
